Records with an inconclusive call do not appear. Active and inactive are the calls of the source. Unless noted, calls follow the shape of the dose curve; as a rule, active = well fitted curve in the direction sought with a large enough effect in the repeat runs; inconclusive = weak or mixed curves; inactive = no such curve, though single readings can be large; an effect the other way counts as inactive or inconclusive.

The source of these data is PubChem BioAssay (Tox21).

Assay [1] is described as follows: qHTS assay for small molecules that induce genotoxicity in human embryonic kidney cells expressing luciferase-tagged ATAD5 (AID 651632). Also: nearly all actives have a fitted effect of over 15% in size. As to conditions: HEK293T ATAD5-luciferase induction, 16 h; series mostly up to 83.3 µM. In short, it runs like this: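 A rise in luciferase signal from ATAD5-tagged HEK293T cells marks genetic stress. Cells were exposed to compounds for 16 hr at 37C, 5% CO2, then luciferase was quantified after a 30 min room-temperature incubation with Amplite.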
For orientation: qHTS replaces the single test concentration by a dilution series.

Assay [2] is described as follows: qHTS assay for small molecule disruptors of the mitochondrial membrane potential (AID 720635). Also: potency is read from the fitted curve at half-maximal effect. Conditions: HepG2 mitochondrial membrane potential, Mito-MPS dye ratio; series mostly up to 83.2 µM. In short, it runs like this:
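HepG2 cells (2,000/well) attached overnight at 37C, then took compound for 1 hr at 37C, 5% CO2. Mito-MPS dye was added for 30 min; fluorescence was read at 490/535 nm (monomers) and 540/590 nm (aggregates).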

The nature of assay [3]: qHTS assay to test for compound auto fluorescence at 535 nm (green) in HepG2 cells (AID 720675). As to conditions: green autofluorescence 485/535 nm, 1 h; series mostly up to 91.3 µM.
The nature of assay [4]: qHTS assay to test for compound auto fluorescence at 460 nm (blue) in HEK293 cells (AID 720678). Conditions: blue autofluorescence 405/460 nm; series mostly up to 91.3 µM. In short, it runs like this: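 Triamterene serves as the blue fluorophore standard. Compound signal at 405/460 nm is read in HEK293 wells (2,000 cells, 10% dialyzed FBS) after overnight treatment at 37C.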

Assay [5] can be described thus: qHTS assay to test for compound auto fluorescence at 590 nm (red) in HEK293 cells (AID 720679). As to conditions: red autofluorescence 540/590 nm; series mostly up to 91.3 µM. In short, it runs like this:
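We plated HEK293 cells in 10% dialyzed FBS medium, let them adhere for 4-5 hr, then added 23 nL compound. Overnight at 37C and 5% CO2 preceded fluorescence measurement at 540/590nm.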

The nature of assay [6]: qHTS assay to test for compound auto fluorescence at 535 nm (green) in HEK293 cells (AID 720680). Conditions: green autofluorescence 485/535 nm; series mostly up to 91.3 µM.
Assay [7] in a line: qHTS assay to test for compound auto fluorescence at 460 nm (blue) in HEK293 cell free culture (AID 720681). Conditions: cell-free medium, autofluorescence 405/460 nm (blue); series mostly up to 91.3 µM. In short, it runs like this:
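Test compounds were pinned into cell-free culture medium (DMEM with 10% FBS) and fluorescence was read directly at Ex/Em 405/460 nm. Signals were expressed as fluorescence equivalents of triamterene, with DMSO vehicle as control.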

Assay [8] can be described thus: qHTS assay to test for compound auto fluorescence at 535 nm (green) in HEK293 cell free culture (AID 720682). As to conditions: cell-free medium, green autofluorescence 485/535 nm; series mostly up to 91.3 µM. In short, it runs like this: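 Using fluorescein as calibrant, autofluorescence was quantified at 485/535 nm in cell-free DMEM containing 10% FBS after pintool addition of compound or vehicle.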

Assay [9] can be described thus: qHTS assay to test for compound auto fluorescence at 590 nm (red) in HEK293 cell free culture (AID 720683). Conditions: cell-free medium autofluorescence, Ex540/Em590 red; series mostly up to 91.3 µM. In short, it runs like this:
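Tox21 10K library compounds were pinned into cell-free DMEM with 10% FBS and fluorescence was read at excitation 540 nm. Activity is expressed as Rose Bengal sodium equivalency.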

A short description of assay [10]: qHTS assay to test for compound auto fluorescence at 590 nm (red) in HepG2 cell free culture (AID 720684). As to conditions: cell-free medium autofluorescence, red 540/590 nm; series mostly up to 91.3 µM. In short, it runs like this: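 Readout: intrinsic compound fluorescence at 590 nm emission after 540 nm excitation, scaled to Rose Bengal sodium. Matrix was cell-free MEM with 10% FBS; DMSO vehicle wells served as control.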

Assay [11] can be described thus: qHTS assay to test for compound auto fluorescence at 460 nm (blue) in HepG2 cell free culture (AID 720685). Conditions: Cell-free culture medium, blue autofluorescence 405/460 nm; series mostly up to 91.3 µM. In short, it runs like this:
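Cell-free plates of MEM plus 10% FBS received 23 nL compound or DMSO vehicle; blue-channel (405/460 nm) intensity scored against triamterene as reference fluorophore.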

Assay [12] in a line: qHTS assay to test for compound auto fluorescence at 535 nm (green) in HepG2 cell free culture (AID 720686). Conditions: Cell-free medium, green autofluorescence 485/535 nm; series mostly up to 91.3 µM.
The nature of assay [13]: qHTS assay to test for compound auto fluorescence at 460 nm (blue) in HepG2 cells (AID 720687). Conditions: autofluorescence 405/460 nm, 1 h; series mostly up to 91.3 µM. In short, it runs like this:
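Cells (2,000/well in MEM with 10% FBS) attached overnight at 37 C, then were exposed to compound or DMSO for 1 hr at 37 C, 5% CO2. Fluorescence read at Ex/Em 405/460 nm, expressed as triamterene-equivalent signal.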

The target of assay [14] is Glucocorticoid receptor (Homo sapiens) (UniProt P04150). The assay is described as follows: qHTS assay to identify small molecule agonists of the glucocorticoid receptor (GR) signaling pathway (AID 720691; active = well fitted activation curve with a large enough effect in the signal ratio in the repeat runs, not every such curve was filed as active; the % refers to the signal ratio). As to conditions: GR-bla HeLa, beta-lactamase reporter ratio, 18 h; activation: at 62.4 µM (top of the series). In short, it runs like this:
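Agonist-mode qHTS in HeLa cells stably expressing a glucocorticoid-response-element beta-lactamase reporter. Fluorescence intensity read with FRET substrate (2 h, room temperature) after 18 h compound treatment at 37 C.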

Assay [15] can be described thus: qHTS assay to test for compound auto fluorescence at 590 nm (red) in HepG2 cells (AID 720674). As to conditions: HepG2 autofluorescence, red 540/590 nm, 1 h; series mostly up to 91.3 µM. In short, it runs like this: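 Rose Bengal sodium served as the red fluorophore standard. HepG2 monolayers (overnight attachment, MEM with 10% FBS) were exposed to test compounds for 1 hr at 37 C and read at Ex 540/Em 590 nm.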

For assay [16], the target named is Glucocorticoid receptor (Homo sapiens) (UniProt P04150). Briefly: qHTS assay to identify small molecule antagonists of the glucocorticoid receptor (GR) signaling pathway (AID 720692; active = well fitted inhibition curve with a large enough effect in the signal ratio in the repeat runs, not every such curve was filed as active; the % refers to the signal ratio). Conditions: GR-bla HeLa, beta-lactamase FRET ratio, dexamethasone-stimulated, 18 h; series mostly up to 58.5 µM. In short, it runs like this: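 Inhibition of dexamethasone-driven (5 nM final) beta-lactamase expression was measured in GRE-reporter HeLa cells over 18 h at 37C. Fluorescence was read after 2 h with the B/G FRET substrate at room temperature.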
Chain of Glucocorticoid receptor (Homo sapiens) (P04150 whole entry, looked up): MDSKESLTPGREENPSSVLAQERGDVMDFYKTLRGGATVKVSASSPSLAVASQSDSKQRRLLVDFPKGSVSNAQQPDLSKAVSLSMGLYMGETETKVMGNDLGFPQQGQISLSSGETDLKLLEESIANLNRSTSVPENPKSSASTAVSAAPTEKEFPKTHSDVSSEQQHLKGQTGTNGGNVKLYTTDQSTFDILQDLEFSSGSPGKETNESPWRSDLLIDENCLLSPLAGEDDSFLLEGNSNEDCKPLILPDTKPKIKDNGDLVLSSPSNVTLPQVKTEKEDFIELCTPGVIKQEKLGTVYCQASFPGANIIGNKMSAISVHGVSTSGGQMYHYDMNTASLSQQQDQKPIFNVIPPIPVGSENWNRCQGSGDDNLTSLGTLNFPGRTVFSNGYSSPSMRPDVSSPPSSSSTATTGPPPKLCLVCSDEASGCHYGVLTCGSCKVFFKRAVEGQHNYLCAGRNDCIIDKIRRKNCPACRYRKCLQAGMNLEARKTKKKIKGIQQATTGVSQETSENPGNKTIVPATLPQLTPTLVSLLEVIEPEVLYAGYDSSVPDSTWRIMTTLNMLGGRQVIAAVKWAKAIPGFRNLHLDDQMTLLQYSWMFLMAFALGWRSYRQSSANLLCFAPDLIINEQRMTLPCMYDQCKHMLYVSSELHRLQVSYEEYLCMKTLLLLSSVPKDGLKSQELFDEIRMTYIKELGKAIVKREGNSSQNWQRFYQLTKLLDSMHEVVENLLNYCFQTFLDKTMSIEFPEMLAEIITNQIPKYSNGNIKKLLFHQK

Assay [17] can be described thus: qHTS assay for small molecule disruptors of the mitochondrial membrane potential - cell viability (AID 720634; calls by dose curve; also: nearly all actives have a fitted effect of over 20% in size; also: potency is read from the fitted curve at half-maximal effect). As to conditions: HepG2 viability, ATP luminescence (CellTiter-Glo), 1 h; series mostly up to 83.2 µM. In short, it runs like this:
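Cytotoxicity was quantified from ATP content by CellTiter-Glo luminescence in the same wells as the MMP dye read-out. HepG2 (2,000 cells/well) were plated overnight and exposed to compounds for 1 hr at 37 C.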

Assay [18] can be described thus: qHTS assay for small molecules that induce genotoxicity in human embryonic kidney cells expressing luciferase-tagged ATAD5 - cell viability (AID 651634; calls by dose curve; also: potency is read from the fitted curve at half-maximal effect; nearly all actives have a fitted effect of over 25% in size). Conditions: HEK293T ATAD5-luc cells viability, CellTiter-Fluor, 15.5 h; series mostly up to 83.3 µM. In short, it runs like this: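 Cytotoxicity counter-readout: after 15.5 hr compound treatment at 37C, live-cell protease activity in ATAD5-luciferase HEK293T cells measured by CellTiter-Fluor fluorescence, 30 min development at 37C.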

Consider `CCN(CC)c1ccc(N)cc1`, for which the Potency entry in [1], in assay [3], in [4], in [5], in assay [6] and in assay [7] was “inactive” in each case. Besides, the Potency entry in assay [8], in assay [9], in [10], in assay [11], in [12] and in [13] was “inactive” each time. Also, the Potency result in assay [14] was “inactive”. Moreover, the Potency in assay [2] was 49.9 µM (active).
As to `COC(=O)[C@]1(C)CCC[C@@]2(C)[C@H]1CC=C1C=C(C(C)C)CC[C@@H]12`, the Potency entry in [1], in assay [15], in assay [3], in [4], in assay [5] and in assay [6] was “inactive” throughout. The Potency entry in assay [7], in assay [8], in assay [9], in assay [10], in assay [11] and in [12] was “inactive” each time. For the same compound, the Potency result in assay [13], in assay [14] and in assay [16] was “inactive” each time. In addition, the Potency in [2] was 54.5 µM (active).
`CCCCCCOc1cc(C)c(O)c(C)c1C`: the Potency entry in assay [1], in assay [15], in [3], in assay [4], in [5] and in [6] was “inactive” throughout. For the same compound, the Potency result in assay [7], in [8], in assay [9], in [10], in [11] and in [12] was “inactive” throughout. In addition, the Potency result in assay [13] is “inactive”. In addition, the figures for the Potency in assay [17] and in assay [2] were 27.6 µM (active) and 5.51 µM (active), respectively.
For `Cc1cc2c(C(C)C)c(O)c(O)c(C=O)c2c(O)c1-c1c(C)cc2c(C(C)C)c(O)c(O)c(C=O)c2c1O`, the Potency is 13.3 µM (active) in assay [18] and 11.9 µM (active) in assay [2]. Moreover, the Potency entry in assay [17], in [15], in [3], in [4], in assay [5] and in assay [6] was “inactive” each time. For the same compound, the Potency entry in assay [7], in assay [8], in assay [9], in [10], in assay [11] and in assay [12] was “inactive” throughout. Also, the Potency result in assay [13] is “inactive”.
